According to PubChem BioAssay AID1240 (Sanford-Burnham Center for Chemical Genomics, 2008):
Out of some 50,000 compounds screened, about 800 (1.6%) showed an effect of 50% or more. The list comes from a sample in which strong results are over-represented; it also holds similar structures and randomly drawn compounds.

These molecules were tested against Bcl-2-like protein 10 (Homo sapiens) (UniProt Q9HD36) (assay: Phenotype converters, Bcl-B/TR3 peptide binding displacement, primary biochemical FP (AID 1240;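 further: 0% = Bcl-B with tracer peptide and DMSO and 100% = tracer peptide lacking Bcl-B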)). Conditions: GST-Bcl-B / FITC-TR3 peptide fluorescence polarization; stronger effect = higher value; compound at 3.75 mg/L.
Chain of Bcl-2-like protein 10 (Homo sapiens) (Q9HD36 whole entry, looked up): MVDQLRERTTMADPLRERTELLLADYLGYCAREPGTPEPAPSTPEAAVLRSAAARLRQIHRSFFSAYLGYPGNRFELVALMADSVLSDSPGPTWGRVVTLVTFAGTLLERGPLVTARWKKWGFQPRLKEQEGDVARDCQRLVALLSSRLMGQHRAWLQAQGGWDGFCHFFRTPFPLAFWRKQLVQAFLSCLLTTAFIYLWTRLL
With `CC(=O)NC1=NC(=O)/C(=C\c2ccc(I)o2)S1` the displacement was 20.2%.
`COc1ccc(C2=N/C(=C/c3ccc(F)cc3)C(=O)N2c2ccc(O)cc2)cc1` gave a displacement of 9%.
Molecule `CC(=O)Nc1nonc1-c1nc2ccccc2n1Cc1ccc(C(C)(C)C)cc1` has a displacement of 52.2%.
Molecule `COc1cc(C2OCC3(CO)C(C)C=C(C)C2C3C)ccc1O` (configuration not stated) has a displacement of 16.4%.
Molecule `O=C1/C(=C/c2cn(-c3ccccc3)nc2-c2ccco2)SC(=S)N1C1CCS(=O)(=O)C1` (configuration not stated) has a displacement of 11.2%.
`CCn1c2ccccc2c2cc(/C=N/Nc3ccc([N+](=O)[O-])cc3)ccc21` showed a displacement of -7.5%.
Molecule `CC(=O)Oc1ccccc1/C=C1\C=C(c2ccc(Cl)cc2)OC1=O` has a displacement of 108%.
`Cc1ccc(C(=O)NNC(=O)c2ccc3ccccc3c2O)cc1` showed a displacement of 20.5%.
In the case of `O=C1/C(=C\c2cccc(C(F)(F)F)c2)SC(=S)N1Cc1ccccc1`, the displacement is reported as 11%.
Molecule `COc1cc(/C=C(\C#N)c2nc3ccccc3[nH]2)ccc1OCC(=O)O` has a displacement of 43.5%.
`CCOC(=O)c1c(NC(=O)c2ccc(Cl)cc2Cl)sc(C(=O)Nc2ccccc2C)c1C` gave a displacement of 1.3%.
Work on `CCOC(=O)c1c(-c2ccccc2)oc2cc(Br)c(OC(=O)c3ccco3)cc12` yielded a displacement of 8.8%.
`Cc1ccccc1N1C(=O)NC(=O)/C(=C/c2cn(CC(=O)Nc3ccccc3)c3ccccc23)C1=O` showed a displacement of 53.6%.
`COc1ccc(-c2ccc(/C=C3\C(=O)NC(=O)N(c4ccc(Cl)cc4)C3=O)o2)c([N+](=O)[O-])c1` was tested, and the displacement was 47%.
Work on `COc1cccc(Nc2nc(-c3ccc(S(=O)(=O)N4CCOCC4)cc3)cs2)c1` yielded a displacement of 10.4%.
Molecule `COc1ccc(/C=C2N=C(/C=C/c3ccccc3)OC/2=O)cc1` has a displacement of 88.6%.
In the case of `CCN(CC)CCNc1nc2nonc2nc1NCCN(CC)CC`, the displacement is reported as -0.5%.
`O=C1/C(=C/c2ccc(Br)cc2)SC(=S)N1Cc1ccco1` showed a displacement of 104%.
In the case of `Cc1ccc(NC(=O)c2cc3cc([N+](=O)[O-])ccc3oc2=O)cc1`, the displacement is reported as 13.5%.
`Cc1cc(-n2cc(C=O)c(-c3ccccc3)n2)nc2ccccc12` showed a displacement of 75.4%.
In the case of `Cc1[nH]n(-c2ccc([N+](=O)[O-])cc2)c(=O)c1C=NC1CCCCC1`, the displacement is reported as -1.9%.
With `COc1ccc(/C=C2/Sc3ccccc3C2=O)cc1Br` the displacement was 116%.
`COc1ccc(N2C(=O)/C(=C/c3cn(-c4ccccc4)nc3-c3cccs3)SC2=S)cc1` gave a displacement of 0.4%.
With `COc1cccc(-c2csc(/C(C#N)=C/c3ccc(C)o3)n2)c1` the displacement was -113%.
`Cc1ccc([N+](=O)[O-])cc1NC(=O)CCCOc1ccccc1` gave a displacement of 8.1%.
`Cc1cccc(C(=O)Oc2ccc(/C=C3/N=C(c4ccccc4)OC3=O)cc2)c1` gave a displacement of 0.5%.
For `COc1ccc(N2C(=O)/C(=C/c3ccc(OC)c(OC)c3)SC2=S)cc1`, the displacement was 6.5%.
Work on `Cc1cc(C)c2c(N)c(C(=O)c3ccc(Br)cc3)sc2n1` yielded a displacement of -7.3%.
`COc1ccc2nc(Nc3nc(C)cc(-c4ccccc4)n3)nc(C)c2c1` was tested, and the displacement was -14.2%.
`NC(=O)C1CCN(C(=O)c2ccc([N+](=O)[O-])cc2)CC1` gave a displacement of 4.4%.
`COc1ccc(CN=Cc2c(O)n(-c3cccc(Cl)c3)c(=O)[nH]c2=O)cc1` was tested, and the displacement was 81.4%.
`COc1ccc(N2C(=O)NC(=O)/C(=C/c3cccc(O)c3)C2=O)cc1` was tested, and the displacement was -6.3%.
With `CCOc1ccc(/C=C2\N=C(c3ccccc3F)OC2=O)cc1` the displacement was 11%.
Work on `N#C/C(=C\c1ccc(-c2cccc(Cl)c2)o1)c1ccccc1` yielded a displacement of -6.4%.
`CN1CCc2c(sc3c2C(=O)NC(c2ccc4ccccc4c2)N3)C1` (configuration not stated) was tested, and the displacement was 83%.
In the case of `CCCC1=NN(c2ccc([N+](=O)[O-])cc2)C(=O)/C1=C\N(C)C`, the displacement is reported as -5.5%.
Molecule `CC(=O)Nc1ccc(-c2nc3ccc(C)cc3s2)cc1` has a displacement of -3.9%.
`CCOc1cc(/C=c2\sc3nc4ccccc4n3c2=O)ccc1OCCOc1ccc(Br)cc1` gave a displacement of 19%.
Molecule `Cc1ccccc1OCCOc1ccc(/C=C2/SC(=S)N(C)C2=O)cc1` has a displacement of 0.3%.
Molecule `Cc1oc2ccc(OCc3ccccc3Cl)cc2c1C(=O)O` has a displacement of 5.8%.
`CCOC(=O)c1ccc(-c2ccc(/C=C3/C(=O)NC(=O)N(c4ccccc4)C3=O)o2)cc1` showed a displacement of 88.5%.
With `Cc1cc([N+](=O)[O-])ccc1NCc1cccc(C(F)(F)F)c1` the displacement was 2.6%.
With `Cc1cccc(OCCn2c(N)nc3ccccc32)c1` the displacement was -10.3%.
Molecule `CNc1cc([N+](=O)[O-])ccc1N/C=C\C(=O)c1ccc2ccccc2c1` has a displacement of 14.1%.
Molecule `COc1ccc(OC)c(/C=C(\C#N)c2ccc([N+](=O)[O-])cc2)c1` has a displacement of 4%.
For `CS(=O)(=O)N(CC(=O)Nc1cccc(Br)c1)c1ccc(Oc2ccccc2)cc1`, the displacement was 1.9%.
Molecule `Cc1ccc2c(c1)c(-c1ccccc1)c(-c1ccccc1)n2CC(O)CN1C(=O)CSC1=O` (configuration not stated) has a displacement of 11.4%.
With `O=[N+]([O-])c1ccc(N/N=C/c2ccc(-c3ccc(Cl)cc3)o2)cc1` the displacement was -4%.
For `Nc1nonc1C(=O)N/N=C/c1cc(Cl)cc(Cl)c1O`, the displacement was 9%.
In the case of `CCOC(=O)C(C)Oc1ccc2c(C)c(CC)c(=O)oc2c1` (configuration not stated), the displacement is reported as -3.1%.
With `O=[N+]([O-])c1ccc(/C=N/c2nc3c(s2)CCCC3)cc1` the displacement was 6.6%.
`N=C1S/C(=C\c2ccc3c(c2)OCO3)C(=O)N1c1ccc(F)cc1` gave a displacement of 2.6%.
`N#C/C(=C(/O)CO/N=C/c1ccccc1Cl)c1nc2ccccc2[nH]1` was tested, and the displacement was 53.6%.
`CC(C)(C)C1(O)CC(C(F)(F)F)=NN1C(=O)COc1ccccc1` (configuration not stated) gave a displacement of -7.4%.
Work on `Cc1n[nH]c(C)c1Sc1ccccc1N=Cc1cc(Cl)cc([N+](=O)[O-])c1O` yielded a displacement of 117%.
With `CC(C)c1ccc(/C=C2\SC(=S)N(Cc3ccccc3)C2=O)cc1` the displacement was 2.6%.
In the case of `O=C(NC1C2CC3CC(C2)CC1C3)c1ccccc1F` (configuration not stated), the displacement is reported as 4.9%.
With `CN(C)c1ccc(/C=C2\SC(=Nc3ccc(O)cc3)NC2=O)cc1` the displacement was 50.9%.
`Cn1c(-n2c(CCCN3C(=O)c4ccccc4C3=O)nc3ccccc3c2=O)nc2ccccc21` gave a displacement of 35.4%.
`O=C(Nc1cc(NC(=O)c2ccccc2)cc(C(=O)Nc2nccs2)c1)c1ccccc1` was tested, and the displacement was 4.4%.
In the case of `COc1ccc(-n2nc3ccc(NC(=O)COc4ccccc4Cl)cc3n2)cc1`, the displacement is reported as 19.9%.
In the case of `CCCCc1ccc(/C=C2/C(=O)ON=C2c2ccccc2)s1`, the displacement is reported as 40.8%.
In the case of `Cc1sc2nc(SCC(=O)NCCO)n(-c3ccccc3)c(=O)c2c1C`, the displacement is reported as 1.9%.
With `C=CCOc1ccc(Cl)cc1/C=C1/C(=N)N2N=C(CCC)SC2=NC1=O` the displacement was -25.3%.
Molecule `COc1cc(/C=C2\N=C(c3cccc(Br)c3)OC2=O)cc(OC)c1OC` has a displacement of 72.6%.
`Cc1cc(C)cc(N2C(=O)NC(=O)/C(=C\c3ccc(F)cc3)C2=O)c1` was tested, and the displacement was 7.7%.
With `Cc1ccc(C)c(N2C(=O)C3C4C=CC(C4=C4CCCC4)C3C2=O)c1` (configuration not stated) the displacement was 3.8%.
`CCc1ccc(NC(=O)C(=O)NCc2ccccc2OC)cc1` gave a displacement of 6.8%.
In the case of `Cc1ccc(C2C(C(=O)c3cccs3)=C(O)C(=O)N2c2nncs2)cc1` (configuration not stated), the displacement is reported as 121%.
With `CN1CCN(C(=O)C(=O)Nc2cccc3ccccc23)CC1` the displacement was -2.6%.
`O=C1S/C(=C/c2ccc(-c3ccc([N+](=O)[O-])cc3Cl)o2)C(=O)N1c1ccccc1` gave a displacement of 47.4%.
In the case of `COc1cccc(/C=C/c2cc(C(F)(F)F)[nH]c(=O)n2)c1OC`, the displacement is reported as 121%.
